# Screening data deposited in PubChem by National Center for Advancing Translational Sciences (NCATS).
# Pol eta inh – DNA polymerase eta (human) inhibition. Q9Y253. recombinant Pol eta, fluorescent DNA replication assay. Potency, µM (highest dose often 114 µM), for inactives: at the top dose activity change, negative = inhibition, hits mostly inhibitors. actives 1.2% (n = 390,000); further: potency means the concentration at half of the fitted maximal effect; on the % scale 0 is the no-effect control and ±100 the full control effect
#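 Pol eta at 10 nM preincubated with compounds 15 min at room temperature; reaction started with fluorescent substrate (50 nM final) and read kinetically at 0 and 10 min.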
# POLI inh – blocks human DNA polymerase iota activity | Q9UNA4 | Pol iota fluorescent replication assay, 10 min | Potency, µM (doses to about 115 µM), inactives show at the highest dose activity, negative = inhibition, usual class: inhibitors | actives 1% (n = 390,000) | AID 588590; further: potency means the concentration at half of the fitted maximal effect
#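 Fluorescent replication assay read twice, at 0 min and 10 min after adding 50 nM (final) substrate. Enzyme (10 nM) and compounds were first incubated 15 min at room temperature; enzyme-free buffer wells were negative controls.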
# PI5P4K alpha inh – blocks human PI5P4K alpha kinase activity. P48426. PI5P4Kalpha enzyme, ADP-Glo luminescence, 60 min; active compounds read low. max response, %. actives 1.2% (n = 330,000). AID 652105; active means max response of -50% or lower; inconclusive means between -30% and -50%; inactive means -30% or higher; further: value at the top dose of about 77 µM; on the % scale 0 is the no-effect control and ±100 the full control effect
#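 Human PI5P4Kalpha with substrate in 0.038 M HEPES pH 7.4, 0.28 mM EGTA, 0.1% CHAPS, 5% DMSO; reaction started with 5 microM ATP (final), 60 min at room temperature. ADP formed read by ADP-Glo luminescence.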
# POLK inh – DNA polymerase kappa (human) inhibition; purified Pol kappa, fluorescent DNA synthesis assay, 10 min; Potency, µM (titrated, usually from 107 µM), for inactives: at the highest dose activity, negative = inhibition, hits mostly inhibitors; actives 0.53% (n = 400,000); further: potency means the concentration at half of the fitted maximal effect; on the % scale 0 is the no-effect control and ±100 the full control effect
# Target sequence (Q9UBT6 whole entry, looked up): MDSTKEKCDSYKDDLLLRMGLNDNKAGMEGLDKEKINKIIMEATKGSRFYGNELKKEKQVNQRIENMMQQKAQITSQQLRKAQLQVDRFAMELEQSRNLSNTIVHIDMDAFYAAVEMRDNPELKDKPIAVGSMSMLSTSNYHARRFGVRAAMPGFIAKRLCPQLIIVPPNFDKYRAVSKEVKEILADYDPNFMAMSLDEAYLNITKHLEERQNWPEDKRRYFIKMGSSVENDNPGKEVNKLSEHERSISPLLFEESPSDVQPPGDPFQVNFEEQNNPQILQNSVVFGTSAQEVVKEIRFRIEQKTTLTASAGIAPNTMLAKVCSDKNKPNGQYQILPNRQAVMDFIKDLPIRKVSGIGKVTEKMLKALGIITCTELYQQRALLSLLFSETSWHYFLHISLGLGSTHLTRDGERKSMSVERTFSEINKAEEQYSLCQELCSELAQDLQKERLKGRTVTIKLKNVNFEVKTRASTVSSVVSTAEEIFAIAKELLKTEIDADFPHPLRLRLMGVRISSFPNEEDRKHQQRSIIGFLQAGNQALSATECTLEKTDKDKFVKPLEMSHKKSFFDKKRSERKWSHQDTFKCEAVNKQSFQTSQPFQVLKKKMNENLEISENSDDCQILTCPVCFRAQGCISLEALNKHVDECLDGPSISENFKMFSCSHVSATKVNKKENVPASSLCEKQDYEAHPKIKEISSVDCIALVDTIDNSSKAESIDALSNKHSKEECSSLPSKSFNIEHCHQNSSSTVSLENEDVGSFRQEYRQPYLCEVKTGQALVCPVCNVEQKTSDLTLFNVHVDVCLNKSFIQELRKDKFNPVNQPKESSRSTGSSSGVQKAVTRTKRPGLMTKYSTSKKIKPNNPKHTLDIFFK
#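 10 nM Pol kappa was preincubated with compounds for 15 min at room temperature. Reaction started with 50 nM (final) substrate. Fluorescence read kinetically at 0 and 10 min.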
# WRN helicase inh – blocks human WRN helicase; Potency, µM (highest dose often 114 µM), for the others: at the top dose activity change, negative = inhibition, actives largely listed as inhibitors; actives 0.46% (n = 360,000); WRN helicase unwinding, fluorescent forked duplex, kinetic; Q14191; further: potency means the concentration at half of the fitted maximal effect; on the % scale 0 is the no-effect control and ±100 the full control effect; nearly all actives have a fitted effect of over 55% in size
#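 Kinetic red-fluorescence monitoring (525/598 nm) tracks WRN helicase activity after 100 nM fluorophore-quencher forked duplex and 2 mM ATP are added to 20 nM enzyme pretreated 15 min at room temperature with compound.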
# POLB inh – DNA polymerase beta (human) inhibition; P06746; Pol beta primer extension/strand displacement, fluorescence kinetic; Potency, µM (top dose mostly 114 µM), for the others: at the highest dose activity change, negative = inhibition, actives largely listed as inhibitors; actives 1.3% (n = 340,000); further: potency means the concentration at half of the fitted maximal effect; on the % scale 0 is the no-effect control and ±100 the full control effect
#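 Preincubation: enzyme (10 nM) with compound, 15 min, RT. Reaction: substrate added to 50 nM final. Reads: 0 and 10 min. Analysis: normalized, Hill fit.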
# * marks the source's active call; other numbers are inactive results; ? = inconclusive; . = no result shown; [ ] = remark or other dose. Most compounds without a hit are left out; they make up all but 2.8% or so of the library. Unless noted, the call rests on the fitted dose curve; in most records, active means well fitted curve in the direction sought with a large enough effect; inconclusive means small, poorly fitted or top-dose-only effect, or another doubt; inactive means no such curve, though single readings can be large; an effect the other way counts as inactive or inconclusive.
SMILES,Pol eta inh,POLI inh,PI5P4K alpha inh,POLK inh,WRN helicase inh,POLB inh
COc1ccc(C(=O)Nc2sc3c(c2C#N)CCN(C(C)=O)C3)cc1,-1%,27%,0,-3%,1%,7%
Cc1c(CC(=O)N[C@@H](C)C(=O)O)c(=O)oc2c(C)c3occ(-c4ccccc4)c3cc12,4%,?,-20,?,-23%,-29%
C=CCn1c(SCC(=O)c2ccc(O)c(O)c2)nnc1-c1cccc(Cl)c1,16µM*,?,-15,40µM*,18µM*,.
O=C1CCN(CCc2ccccc2)CCN1[C@H](COc1ccccc1)Cc1ccccc1,-18%,1%,1,4%,-17%,1%
Cc1ccc(/C=C/C(=O)NCc2ccc(S(N)(=O)=O)cc2)o1,?,?,?,-14%,?,-28%
O=Cc1ccc(C(=O)OCC(=O)NC(=O)Nc2ccccc2F)cc1,?,-4%,-57*,-11%,-3%,.
N=c1c(C(=O)NCc2ccc(F)cc2)cc2c(=O)n3ccccc3nc2n1Cc1ccco1,40µM*,18µM*,-17,?,-22%,?
COc1ccc2c(-c3ccc(S(N)(=O)=O)cc3)c(-c3ccc(S(C)(=O)=O)cc3)sc2c1,-15%,-3%,-10,6%,-2%,.
COc1ccc2nc(SCC(=O)Nc3ccccc3)[nH]c2c1,-15%,-15%,-6,-11%,0%,28µM*
COc1ccc(OC)c(/C=N/NC(=O)c2c(C)nc3ccc(C)cn23)c1,-18%,-29%,2,3%,3%,19%
COc1cc(NCCCCC(C)N)c2nccc(C)c2c1 (stereo unspecified),-12%,.,-12,.,-7%,.
O=C(COC(=O)c1cccs1)NCc1ccccc1,-11%,2%,-1,6%,2%,15%
COc1ccccc1C(=O)NC1(C(F)(F)F)NC(=O)N(CCc2ccccc2)C1=O (stereo unspecified),-8%,79µM*,.,-9%,.,4%
COc1ccc(-c2noc(N3CCN(c4ccc(C)cc4)C(C)C3)n2)cc1OC (stereo unspecified),-18%,14%,.,-18%,.,-2%
C[S+](C)CC(=O)c1ccc2ccccc2c1,.,?,.,-38%,.,.
CC(C)(C)OC(=O)NS(=O)(=O)NOCc1ccccc1,.,7%,.,14%,.,.
Cc1noc(C)c1C(=O)N1CCC1(C)C(=O)NS(=O)(=O)c1cccc(Cl)c1 (stereo unspecified),.,.,-4,.,1%,.
CCC(C(=O)OCC(=O)c1ccc(OC)cc1OC)c1ccccc1 (stereo unspecified),32µM*,?,?,-41%,-24%,.
C=CCn1c(SCC(=O)NCCCC)nc2scc(-c3ccco3)c2c1=O,10µM*,20µM*,-57*,40µM*,?,22µM*
COc1ccc(-c2nc3ccc(C4=C(C)CC(=O)NN4)cc3[nH]2)cc1,.,.,.,-2%[19.4 µM],.,.
CCCSS/C(CCO)=C(/C)N(C=O)Cc1cnc(C)nc1N,.,.,.,9%[19.4 µM],.,.
COc1cc(N(C)C)c(OC)cc1C=O,.,?,.,-26%,.,.
O=C(Nc1ccccc1Cl)c1cnccn1,-4%,-15%,.,-9%,-1%,-12%
CCCOc1ccc(C2C(C(=O)c3cc4ccccc4o3)=C(O)C(=O)N2c2cc(C)on2)cc1 (stereo unspecified),-17%,9%,-17,11%,2%,19%
COc1ccc(NC(=O)CNC(=O)Cn2c(C)cc3ccccc3c2=O)c(OC)c1,-16%,116%,-8,-20%,-16%,79µM*
SMILES,Pol eta inh,POLI inh,PI5P4K alpha inh,POLK inh,WRN helicase inh,POLB inh
COc1cc(NC(=O)c2cc(-c3ccco3)on2)cc(OC)c1OC,-1%,-16%,-6,-11%,-8%,9%
CN(C)c1ccc(/C=C/c2ccnc3ccc4ccccc4c23)cc1,.,?,.,28µM*,.,.
O=C1N/C(=N/O)S/C1=C/c1cccnc1,5%,2%,-55*,6%,-2%,10%
Cc1ccc(NC(=O)CSc2nc(-c3cccs3)nc3cc(=O)[nH]n23)cc1C,-18%,89µM*,.,-42%,.,50µM*
O=C1C(=Cc2ccco2)CCCC1=Cc1ccco1,22µM*,20µM*,-28,50µM*,?,.
COc1cccc(/C=C2/CN(C)CC3=C2OC(N)=C(C#N)C3c2cccc(OC)c2)c1 (stereo unspecified),-20%,-20%,-10,-15%,79µM*,3%
O=C(CSc1nc(-c2ccccc2)nc2ccccc12)Nc1cccc(C(=O)O)c1,35µM*,?,-5,1%,-14%[11.6 µM],0%
O=C1C(Cl)=C(Nc2ccc3cn[nH]c3c2)C(=O)c2ccccc21,50µM*,?,-87*,-25%,-35%,?
N#Cc1ccc(/C=C\c2nccc3c2[nH]c2ccccc23)cc1,-1%,?,-13,-18%,-27%,18µM*
CN(C)C(CN=C1NS(=O)(=O)c2ccccc21)c1ccco1 (stereo unspecified),-20%,79µM*,0,-31%,-3%,?
O=C(CSc1nnc(CNc2cccc(C(F)(F)F)c2)n1Cc1ccco1)NCc1ccco1,-3%,-2%,-16,-19%,-8%,1%
O=[N+]([O-])c1ccccc1/C=N/n1c(-c2cccnc2)n[nH]c1=S,-8%,18%,-3,-13%,-27%,3%
C=CCN1CC[C@@H](O)C(=C)S1(=O)=O,.,30%,.,6%,.,.
O=Nc1ccc(/C=C/c2ccnc3ccccc23)cc1,.,6%,.,-2%,.,.
CC1=NN(c2ccc(C(=O)OC(C)C)cc2)C(=O)/C1=C\C=C\c1ccco1,?,-2%,-14,-3%,-4%,50µM*
CC(=O)c1cccc(NC(=O)COC(=O)c2ccc(S(C)(=O)=O)c([N+](=O)[O-])c2)c1,79µM*,?,8,-5%,-24%[57.1 µM],10%
COc1cc2cc(Oc3ccc4ccc(=O)oc4c3)c(=O)oc2cc1OC(C)=O,?,-6%,-4,-17%,2%,0%
Cc1ccc(CNC(=O)CCCC(=O)c2ccccc2)cc1,6%,21%,7,-6%,9%,29%
Cc1ccc(N2CC(C(=O)Nc3cccnc3)CC2=O)cc1Cl (stereo unspecified),-14%,53%,2,12%,-23%,39%
